# From PMC4336329 (PLoS ONE, 2015)
# About 2,200 (0.71%) of roughly 310,000 compounds showed an effect of 50% or more. The effect is printed as a negative number. Only a selection was taken, and strong results are over-represented in it overall.
# Biological target: human ether-à-go-go-related gene (hERG) potassium channel (human, UniProt Q12809)
# Assay: primary screen, population patch clamp on CHO cells stably expressing hERG; higher = less effect of the substance
# Chain of human ether-à-go-go-related gene (hERG) potassium channel (Q12809 whole entry, looked up): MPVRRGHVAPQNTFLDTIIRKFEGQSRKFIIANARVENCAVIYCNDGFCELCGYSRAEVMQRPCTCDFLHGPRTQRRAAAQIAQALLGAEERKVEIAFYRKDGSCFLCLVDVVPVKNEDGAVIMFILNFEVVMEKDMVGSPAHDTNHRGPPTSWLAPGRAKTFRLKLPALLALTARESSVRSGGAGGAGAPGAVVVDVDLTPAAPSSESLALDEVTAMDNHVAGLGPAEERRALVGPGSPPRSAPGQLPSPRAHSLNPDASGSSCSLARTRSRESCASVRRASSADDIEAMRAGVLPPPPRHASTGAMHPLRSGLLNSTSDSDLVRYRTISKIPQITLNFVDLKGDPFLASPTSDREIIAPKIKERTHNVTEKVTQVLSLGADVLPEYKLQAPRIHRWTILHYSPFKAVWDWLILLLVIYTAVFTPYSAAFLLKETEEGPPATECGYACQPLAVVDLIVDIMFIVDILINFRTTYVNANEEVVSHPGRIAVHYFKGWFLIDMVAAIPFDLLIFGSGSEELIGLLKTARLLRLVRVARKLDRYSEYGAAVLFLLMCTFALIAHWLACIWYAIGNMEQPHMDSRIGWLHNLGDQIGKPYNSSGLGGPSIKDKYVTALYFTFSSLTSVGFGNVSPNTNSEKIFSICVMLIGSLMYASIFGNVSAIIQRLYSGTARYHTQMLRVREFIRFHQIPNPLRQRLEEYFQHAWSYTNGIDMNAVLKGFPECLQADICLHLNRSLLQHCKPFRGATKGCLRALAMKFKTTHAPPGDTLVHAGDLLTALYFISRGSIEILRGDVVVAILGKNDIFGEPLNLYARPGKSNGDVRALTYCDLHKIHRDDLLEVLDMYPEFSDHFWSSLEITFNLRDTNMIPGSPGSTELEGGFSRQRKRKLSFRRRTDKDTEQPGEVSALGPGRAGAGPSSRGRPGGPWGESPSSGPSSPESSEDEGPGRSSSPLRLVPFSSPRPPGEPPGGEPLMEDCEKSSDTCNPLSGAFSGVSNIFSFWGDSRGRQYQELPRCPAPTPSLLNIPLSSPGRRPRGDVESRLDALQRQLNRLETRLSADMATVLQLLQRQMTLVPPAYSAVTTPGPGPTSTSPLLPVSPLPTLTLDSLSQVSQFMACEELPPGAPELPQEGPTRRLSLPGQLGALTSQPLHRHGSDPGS
row,SMILES,"hERG current change (%, negative = inhibition) at 1uM"
1,O=C(Nc1ccccc1)/C(=C\c1cccs1)NC(=O)c1ccccc1,14.9%
2,Cc1ccc(S(=O)(=O)c2cc3c(=O)n4cccc(C)c4nc3n(C3CCCCC3)c2=N)cc1,8.4%
3,CC1CN(C(=O)COc2ccc3c(-c4ccccc4)cc(=O)oc3c2)CC(C)O1 (stereo not shown),10.8%
4,C=CCn1c(SCC(=O)Nc2sccc2C(N)=O)nc2ccc(Cl)cc2c1=O,1.53%
5,CCOC(=O)c1cccc(Nc2ncnc3ccc(C)cc23)c1,-3.73%
6,Cc1ccc(C(=O)N2CCN(c3ccc([N+](=O)[O-])cc3-n3cccc3)CC2)cc1,-16.4%
7,O=C(Nc1cnccn1)c1ccncc1,-8.03%
8,CC(C)OC(=O)Cc1ccccc1,10.3%
9,CCCCN(CCCNC(=O)c1ccc(CS(=O)(=O)c2c(Cl)cccc2Cl)o1)Cc1ccccc1,-30.5%
10,Cc1cccc(C)c1NC(=O)CSc1nc2[nH]c(=O)cc(O)c2s1,4.15%
11,COc1ccccc1C(=O)Nc1ccnn1C1CCN(Cc2cnc(N(C)C)s2)CC1,-24.7%
12,COc1ccc(C(=O)N2CCCN(C)CC2)c(OC)c1,11%
13,Brc1cccc(CNc2nc3ccccc3n2CCN2CCOCC2)c1,-56.7%
14,COC(=O)C(CCCCNC(=O)c1ccc([N+](=O)[O-])cc1)NC(=O)c1ccc([N+](=O)[O-])cc1 (stereo not shown),-84.2%
15,CCCc1ccc2c(N)c(C#N)sc2n1,1.34%
16,CCN1/C(=C/C=C/C=C/c2sc3ccccc3[n+]2CC)Sc2ccccc21.[I-],-37.5%
17,COc1ccccc1Nc1nc(N)nc(CN2CCCCCC2)n1,-32.2%
18,O=C(COc1ccc2ccccc2c1)N1CCN(C(=O)c2ccc([N+](=O)[O-])cc2)CC1,-69.3%
19,Cc1cccc(NC(=O)NC2CC3CCC(C2)N3Cc2ccco2)c1 (stereo not shown),-8.04%
20,O=C(N1CCOCC1)N1c2ccccc2CC(N2CCOCC2)c2ccccc21 (stereo not shown),17%
21,CCOCCCn1c(=NC(=O)c2ccco2)c(C(=O)OCC)cc2c(=O)n3cccc(C)c3nc21,-73.9%
22,COc1ccc(NC(=O)CN2CCN(CC(=O)Nc3ccccc3Cl)CC2)cc1,-79.3%

row,SMILES,"hERG current change (%, negative = inhibition) at 1uM"
1,CCN1CCN(CC(O)COC(c2ccccc2)c2ccccc2)CC1 (stereo not shown),7.15%
2,CCCn1ncc(CN2CCC(C(=O)Nc3cccc(-c4cccc(F)c4)c3)CC2)c1C,-60.6%
3,O=C(O)C(Cc1c[nH]c2ccccc12)NS(=O)(=O)c1ccc(Cl)c(C(F)(F)F)c1 (stereo not shown),7.86%
4,COC(=O)COc1cc(C)cc2oc(=O)c3c(c12)CCCC3,-4.18%
5,COCCCNC(=O)CS(=O)(=O)Cc1nc(-c2cccc(OC)c2)oc1C,11.3%
6,Nc1nnc(SCC(=O)OCc2ccccc2)s1,14.4%
7,C#CCOc1ccc(Br)cc1C(c1c(C)[nH][nH]c1=O)c1c(C)[nH][nH]c1=O,11.6%
8,COC(=O)c1ccc2c(c1)C(C)(C)C(/C=C/c1ccccc1O)=[N+]2C.[I-],-7.78%
9,COc1ccc(C2c3ccc4ccccc4c3Oc3ncn(CCCO)c(=N)c32)cc1 (stereo not shown),-40.6%
10,Cc1nn(CC(=O)OCC(=O)Nc2ccccc2[N+](=O)[O-])c(C)c1[N+](=O)[O-],7.87%
11,Cc1csc(NC(=O)C2=NN(c3ccccc3)C(=O)CC2)n1,9.03%
12,Cc1ccsc1C(=O)C1CCCN(Cc2cnc(N)nc2)C1 (stereo not shown),4.23%
13,COc1ccccc1C(=O)Nc1ccnn1C1CCN(C(=O)C2CCOC2)CC1 (stereo not shown),4.19%
14,CN(Cc1c(F)cccc1Cl)C(=O)CNC(=O)c1ccc2c(c1)OCO2,13.8%
15,CC1(c2ccc3ccccc3c2)NC(=O)N(CC(=O)Nc2ncccc2O)C1=O (stereo not shown),14.4%
16,COc1ccc(NC(=O)[C@@H](NC(=O)N2C[C@H]3C[C@@H](C2)c2cccc(=O)n2C3)C(C)C)cc1,8.5%
17,COc1ccc(-c2[nH]ncc2CN2CCC(c3ccncc3)CC2)cc1F,-51.4%
18,CN1C(=O)C(=Cc2ccccc2OS(=O)(=O)c2ccccc2)C(=O)N(C)C1=O,9.02%
19,CC(Cc1ccccc1Sc1ccccc1O)N(C)C.Cl (stereo not shown),3.67%
20,NS(=O)(=O)c1ccc(O)c(N2C(=O)c3cccc4c(C(=O)O)ccc(c34)C2=O)c1,10.3%
21,Cn1nc(C(=O)NCCCN2CCCCC2)c2c1-c1ccccc1SC2,-24.8%
22,Cc1ccc(OC(=O)c2ccc3nc(C)sc3c2)cc1,10%

row,SMILES,"hERG current change (%, negative = inhibition) at 1uM"
1,COc1ccc(CN2CCC(n3nccc3NC(=O)C3CCCC3)CC2)c(OC)c1,-70.6%
2,C/C=C(/C)C(=O)OC1c2c(ccc3ccc(=O)oc23)OC(C)(C)C1OC(C)=O (stereo not shown),-36.9%
3,CN(C)c1ccc(/C=N/NC(=O)C(O)(c2ccccc2)c2ccccc2)o1,-5.86%
4,Cc1cccn2c(=O)c3cc(C(=O)NC4CCCC4)sc3nc12,2.15%
5,Cc1cc(C)nc(SCc2ccc(C(=O)N/N=C/c3cccc(O)c3O)cc2)n1,10.8%
6,O=[N+]([O-])c1ccc(C2=CSC3=NCCN23)cc1,-0.955%
7,OC1CCCN(CC(O)COC(c2ccccc2)c2ccccc2)C1 (stereo not shown),1.02%
8,COc1cccc(CN2CCN(CCCc3ccccc3)C(CCO)C2)c1O (stereo not shown),-41.8%
9,Cc1cc([N+](=O)[O-])ccc1NCc1ccccc1,4.76%
10,Cc1nc2c(C)cccn2c1/C(O)=C1\C(=O)C(=O)N(CCN(C)C)C1c1ccco1 (stereo not shown),11.2%
11,CCOc1cccc(CN2CCN(CCc3ccccc3)C(CCO)C2)c1O (stereo not shown),-20.1%
12,CN1CCN(CC(=O)Nc2ccc([N+](=O)[O-])cc2Br)CC1,-55.8%
13,CCN(c1ccccc1)S(=O)(=O)c1ccc(Cl)c(C(=O)NCC2CCCO2)c1 (stereo not shown),2.1%
14,Cc1ccc(NC(=O)NC2CC(=O)N(c3ccc4c(c3)OCCO4)C2)cc1 (stereo not shown),11.3%
15,O=C(NCCN1CCOCC1)c1cc2c(=O)n3ccccc3nc2n1Cc1ccccc1,8.53%
16,CSc1ccccc1NS(=O)(=O)c1cccc2nonc12,7.17%
17,CCCCC(=O)NNC(=S)NC(=O)C(c1ccccc1)c1ccccc1,12.3%
18,CCN(CC)C(=O)CSc1nc2c(sc(=S)n2-c2ccccc2)c(=O)n1Cc1ccco1,-86.3%
19,O=C(Nc1ccc(Cl)cc1)c1cncs1,11.3%
20,Clc1ccc(-c2nc(NCCN3CCOCC3)c3ccccc3n2)cc1,-16.9%
21,CC(C)Cc1ccc(C(C)C(N)=Nc2ccc(O)cc2)cc1.Cl (stereo not shown),-71.8%
22,COc1ccc2c(c1)C(NC(C)=O)C(=O)N2CCc1ccccc1 (stereo not shown),3.02%

row,SMILES,"hERG current change (%, negative = inhibition) at 1uM"
1,COc1ccc(NC2CCCN(C(=O)c3cccs3)C2)cc1 (stereo not shown),12.5%
2,CCCCCCCn1c2c(c(=N)c3ccccc31)CCC2.I,-89.6%
3,Cc1cccc(Cn2c(N3CCN(CCO)CC3)nc3c2c(=O)[nH]c(=O)n3C)c1,7.07%
4,COc1cccc(C(=O)N/N=C/c2ccc(OC3CSC3)cc2)c1,12.7%
5,CCN1CCN(CCCNC(=O)CCC(=O)N2CCOc3ccc(Cl)cc32)CC1,6.48%
6,CC(C)C(=O)Nc1ccc(C(=O)NNC(=O)NC2CCCCC2)cc1,21.9%
7,O=C1NC(=O)C(CCc2ccncc2)(CCc2ccncc2)C(=O)N1Cc1ccc(F)cc1,-78.2%
8,CCOc1ccc(S(=O)(=O)N(CC(=O)NCc2ccncc2)c2ccc(C)cc2)cc1,-14.6%
9,COc1cccc(C(=O)C2CCCN(C/C=C/c3ccccc3OC)C2)c1 (stereo not shown),-2.82%
10,O=C(NC(=S)Nc1cccc2c(O)cccc12)c1cccc(Br)c1,8.92%
11,CCN1CCN(c2nc(Nc3cccc(OC)c3)nc(N)c2[N+](=O)[O-])CC1,-60.6%
12,COc1ccc(CN(C)C(c2ccccc2)c2nnnn2-c2ccccc2C)c(OC)c1C (stereo not shown),11.5%
13,CS(=O)(=O)c1ccc(-n2nnc3ccccc32)c([N+](=O)[O-])c1,10.8%
14,Cc1ccc(CN2CCN(Cc3nc(C(C)C)cs3)CC2CCO)cc1 (stereo not shown),-50.8%
15,CCOc1ccccc1CN1CCC(CO)(CCOc2ccccc2)CC1,-66.8%
16,CCCCCCCNC(=O)C1(CC2CC(c3ccc(Cl)cc3)=NO2)CCN(C(=O)OC(C)(C)C)CC1 (stereo not shown),18.9%
17,Cc1cccc(C(=O)NC(=S)Nc2ccccc2C(=O)O)c1,6.08%
18,CCc1ccc(-c2nc(CN3CCCC(C(=O)NCCc4ccc(OC)c(OC)c4)C3)c(C)o2)cc1 (stereo not shown),-3.23%
19,O=C1c2ccsc2SCCN1Cc1cccc(Cl)c1,8.86%
20,COc1ccc(CCN(C)Cc2ccc(OC)c(OCc3ccccc3)c2)cc1OC,-77%
21,COc1ccc(-c2[nH]ncc2CN2CCC(OCc3cccnc3)CC2)c(F)c1,-10.6%
22,CN(CCNC(=O)C1CCC(=O)N(Cc2ccc(Cl)cc2)C1)CCc1ccccc1 (stereo not shown),-50.5%
